Results from PubChem BioAssay (NCATS).
Where “and” joins values, the source holds several entries; their conditions need not be identical. Identical values can stand only once. Inconclusive results are not listed. Entries that show only a call come without a potency. Calls of active or inactive are those of the source. Unless noted, calls come from the whole dose curve.

Experiments:
[1] = Cell Viability - MRC5 (AID 434); conditions: MRC5 lung fibroblast viability, qHTS;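 note: potency is the fitted concentration of half-maximal effect; potency reflects cytotoxicity seen as loss of intracellular ATP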
Method in brief: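 qHTS cytotoxicity in human lung fibroblast MRC5 cells; 40 hr treatment, 37 °C; cellular ATP by luciferase luminescence; DMSO = 0%, 100 uM tamoxifen = 100% inhibition; Hill-fit AC50.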

[2] = biological target: Mitogen-activated protein kinase 10 (Mus musculus) (UniProt Q61831); experiment: JNK3 AlphaScreen Assay (AID 530; active = well fitted curve in either direction with a large enough effect, not every such curve was filed as active;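 note: kinase came from lysate of stimulated human HepG2 cells; signal reports phosphorylation of biotinylated GST-cJun 1-79 at Ser73 with 10 µM ATP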); conditions: JNK3 lysate, c-Jun phosphorylation; series mostly up to 57.1 µM
Method in brief: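 Compound titrations were preincubated 15 minutes at room temperature with substrate, antibody and pre-activated JNK3-containing HepG2 lysate. Reactions were started with 10 uM ATP and stopped with EDTA-containing bead buffer for AlphaScreen detection.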

[3] = Cell Viability - N2a (AID 540; active = well fitted curve in the direction sought with a large enough effect; an effect the other way counts as inactive or inconclusive;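 note: cells exposed to compound for 40 h at 37 °C; nearly all actives have a fitted effect of over 45% in size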); conditions: N2a mouse neuroblastoma cell viability; activity change, negative = cytotoxicity: at 92.2 µM (top of the series)
Method in brief: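 Luminescent ATP signal (CellTiter-Glo, 20 min at room temperature) served as the viability read-out after N2a cells were treated with compounds for 40 hours at 37 °C. Concentration-response data were fitted to the Hill equation for AC50.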

[4] = Cell Viability - H-4-II-E (AID 543; active = well fitted curve in the direction sought with a large enough effect; an effect the other way counts as inactive or inconclusive; note: nearly all actives have a fitted effect of over 35% in size); conditions: H-4-II-E rat hepatoma viability; series mostly up to 92.2 µM
Method in brief: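 Luminescent ATP signal (CellTiter-Glo) served as the viability read-out, with cytotoxicity seen as a concentration-dependent ATP drop. Cells were treated for 40 hours in complete medium. AC50 values derive from Hill-equation modelling.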

[5] = MultiTox-Fluor Cytotoxicity Assay - LYMP1-002 - Dead Cells (AID 960; active = well fitted curve in the direction sought with a large enough effect; an effect the other way counts as inactive or inconclusive; note: nearly all actives have a fitted effect of over 60% in size); conditions: LYMP1-002 lymphoblastoid cells, dead-cell protease fluorescence; series mostly up to 46.1 µM
Method in brief: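 LYMP1-002 cells 2500/well; 5 hr 37 C pre-incubation; compound 16 hr 37 C; MultiTox-Fluor reagent 60 min RT; dead-cell fluor Ex/Em 485/520. Norm. to DMSO (0%) vs 15 uM tetraoctylammonium bromide (100%); Hill AC50.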

[6] = biological target: Estrogen receptor (Homo sapiens) (UniProt P03372); experiment: qHTS assay for small molecule agonists of estrogen receptor alpha signaling (AID 588514); conditions: ER-alpha-UAS-bla HEK293, beta-lactamase ratio, 18 h; series mostly up to 76.8 µM; note: nearly all actives have a fitted effect of over 70% in size
Chain of Estrogen receptor (Homo sapiens) (P03372 whole entry, looked up): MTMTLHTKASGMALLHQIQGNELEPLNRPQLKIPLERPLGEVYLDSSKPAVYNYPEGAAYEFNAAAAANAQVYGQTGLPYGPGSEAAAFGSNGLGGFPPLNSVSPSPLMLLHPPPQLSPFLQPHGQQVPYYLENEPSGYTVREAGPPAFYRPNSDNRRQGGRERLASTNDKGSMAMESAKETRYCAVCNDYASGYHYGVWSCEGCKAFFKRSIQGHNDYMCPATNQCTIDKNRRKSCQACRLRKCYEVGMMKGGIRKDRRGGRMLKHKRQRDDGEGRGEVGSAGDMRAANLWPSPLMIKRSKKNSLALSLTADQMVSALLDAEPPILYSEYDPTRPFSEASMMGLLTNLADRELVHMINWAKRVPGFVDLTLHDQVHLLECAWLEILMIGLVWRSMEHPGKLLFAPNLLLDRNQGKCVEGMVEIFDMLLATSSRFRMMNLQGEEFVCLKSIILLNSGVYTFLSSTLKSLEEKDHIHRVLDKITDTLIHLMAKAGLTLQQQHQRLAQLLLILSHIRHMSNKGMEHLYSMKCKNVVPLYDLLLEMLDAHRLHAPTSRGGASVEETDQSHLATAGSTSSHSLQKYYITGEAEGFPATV
Method in brief: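 Cells were plated at 5000/well, incubated 4 hrs at 37 C, dosed with compound titration series, incubated 18 hrs at 37 C, loaded with CCF4 dye for 2 hrs at RT, then fluorescence was read.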

[7] = biological target: Bile acid receptor (Homo sapiens) (UniProt Q96RI1); experiment: qHTS assay for small molecule agonists of farnesoid X receptor signaling (AID 588527); conditions: HEK293T FXR-UAS-bla, beta-lactamase ratio, 16 h; stronger effect = higher value
Chain of Bile acid receptor (Homo sapiens) (Q96RI1 whole entry, looked up): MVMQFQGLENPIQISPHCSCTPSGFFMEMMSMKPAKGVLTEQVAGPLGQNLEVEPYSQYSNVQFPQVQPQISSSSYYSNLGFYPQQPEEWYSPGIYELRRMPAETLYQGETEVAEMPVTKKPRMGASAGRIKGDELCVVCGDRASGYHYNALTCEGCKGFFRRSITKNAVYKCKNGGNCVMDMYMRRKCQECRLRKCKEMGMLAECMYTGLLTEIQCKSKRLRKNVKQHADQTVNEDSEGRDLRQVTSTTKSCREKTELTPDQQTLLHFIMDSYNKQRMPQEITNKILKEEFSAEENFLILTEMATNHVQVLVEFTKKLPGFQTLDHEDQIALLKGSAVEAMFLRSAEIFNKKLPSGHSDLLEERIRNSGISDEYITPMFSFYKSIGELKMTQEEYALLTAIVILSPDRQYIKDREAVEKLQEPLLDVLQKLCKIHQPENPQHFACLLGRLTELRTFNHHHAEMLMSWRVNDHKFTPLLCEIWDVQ
Method in brief: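 Quantitative HTS used FXR-UAS-bla HEK293T cells with 16 h compound incubation at 37 C. EC50 values came from concentration-response curves normalized to chenodeoxycholic acid.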

[8] = biological target: Glucocorticoid receptor (Homo sapiens) (UniProt P04150); experiment: qHTS assay for small molecule agonists of glucocorticoid receptor signaling (AID 588532; active = well fitted curve in the direction sought with a large enough effect in the signal ratio, with a control signal flat; the % refers to the signal ratio); conditions: HeLa MMTV-bla, beta-lactamase ratio, agonist, 18 h; stronger effect = higher value; percent of dexamethasone control, DMSO zero
Chain of Glucocorticoid receptor (Homo sapiens) (P04150 whole entry, looked up): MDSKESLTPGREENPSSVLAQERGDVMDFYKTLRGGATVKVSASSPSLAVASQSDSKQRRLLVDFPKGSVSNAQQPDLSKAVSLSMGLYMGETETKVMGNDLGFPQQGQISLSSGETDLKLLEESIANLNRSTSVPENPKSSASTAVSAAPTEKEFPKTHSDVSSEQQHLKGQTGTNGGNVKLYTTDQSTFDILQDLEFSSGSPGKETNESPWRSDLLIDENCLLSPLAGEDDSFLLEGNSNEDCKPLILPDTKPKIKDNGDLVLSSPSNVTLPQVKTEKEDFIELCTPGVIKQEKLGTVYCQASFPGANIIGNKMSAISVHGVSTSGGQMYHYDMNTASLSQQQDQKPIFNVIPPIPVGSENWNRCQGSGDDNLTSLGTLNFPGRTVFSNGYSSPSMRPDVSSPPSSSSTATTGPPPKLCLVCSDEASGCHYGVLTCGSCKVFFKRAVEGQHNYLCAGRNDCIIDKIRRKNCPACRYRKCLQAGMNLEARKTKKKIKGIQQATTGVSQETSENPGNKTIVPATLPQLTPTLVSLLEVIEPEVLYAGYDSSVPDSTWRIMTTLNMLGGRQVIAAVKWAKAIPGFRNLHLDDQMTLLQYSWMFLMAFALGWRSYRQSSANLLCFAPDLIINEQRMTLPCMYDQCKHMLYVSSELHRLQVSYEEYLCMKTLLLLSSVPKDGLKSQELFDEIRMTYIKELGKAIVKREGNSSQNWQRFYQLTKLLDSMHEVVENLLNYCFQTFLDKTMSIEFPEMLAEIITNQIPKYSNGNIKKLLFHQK
Method in brief: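 Quantitative HTS using CellSensor MMTV-bla HeLa cells in charcoal/dextran-treated serum; compounds tested up to 92 uM. After 18 h at 37 C, CCF4 dye reported reporter induction.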

[9] = biological target: Glucocorticoid receptor (Homo sapiens) (UniProt P04150); experiment: qHTS assay for small molecule antagonists of glucocorticoid receptor signaling (AID 588533; active = well fitted inhibition curve with a large enough effect in the signal ratio, with a control signal flat, not every such curve was filed as active; the % refers to the signal ratio;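 note: cells stimulated with 2 nM dexamethasone as agonist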); conditions: HeLa MMTV-bla, GRE beta-lactamase ratio, antagonist mode, 18 h; series mostly up to 76.8 µM
Method in brief: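 Antagonist-mode qHTS: compound titrations added to GRE-bla HeLa cells, then dexamethasone 2 nM final; 18 h, 37 C. CCF4 FRET fluorescence normalized to dexamethasone and DMSO; IC50 from Hill fit.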

[10] = biological target: Peroxisome proliferator-activated receptor delta (Homo sapiens) (UniProt Q03181); experiment: qHTS assay for small molecule agonists of peroxisome proliferator-activated receptor delta signaling (AID 588534); conditions: HEK293T PPARdelta-UAS-bla, beta-lactamase ratio, 18 h; series mostly up to 76.7 µM
Chain of Peroxisome proliferator-activated receptor delta (Homo sapiens) (Q03181 whole entry, looked up): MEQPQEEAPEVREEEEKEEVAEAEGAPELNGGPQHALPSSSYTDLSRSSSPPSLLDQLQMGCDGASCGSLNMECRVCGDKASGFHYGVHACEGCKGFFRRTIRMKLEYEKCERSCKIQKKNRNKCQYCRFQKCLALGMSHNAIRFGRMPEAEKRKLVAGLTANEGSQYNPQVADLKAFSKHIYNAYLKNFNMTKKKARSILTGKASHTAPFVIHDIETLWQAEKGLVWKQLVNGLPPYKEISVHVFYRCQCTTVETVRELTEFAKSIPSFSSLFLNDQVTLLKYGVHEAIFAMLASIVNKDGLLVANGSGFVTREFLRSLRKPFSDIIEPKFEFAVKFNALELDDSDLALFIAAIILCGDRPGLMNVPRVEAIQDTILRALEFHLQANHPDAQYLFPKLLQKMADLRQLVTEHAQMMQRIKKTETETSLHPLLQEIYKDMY
Method in brief: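 Fluorescence from CCF4 substrate cleavage by beta-lactamase reporter, read 2 hrs at RT, measured agonist activity. Compounds were tested with 18 hrs exposure at 37 C. Concentration-response data fitted to Hill equation.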

[11] = qHTS assay for small molecule antagonists of peroxisome proliferator-activated receptor delta signaling (AID 588535; active = well fitted inhibition curve with a large enough effect in the signal ratio, with a control signal flat, not every such curve was filed as active; the % refers to the signal ratio;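 for max response: cells co-treated with a PPAR-delta agonist as stimulator during compound exposure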); conditions: HEK293T PPARd-UAS-bla, beta-lactamase FRET ratio, 18 h; 460 nm channel
Method in brief: (§1)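 HEK293T PPAR-delta-UAS-bla cells, 4000/well, 2% charcoal/dextran FBS; 5 h 37 C; cpd titration; 18 h 37 C; CCF4 2 h RT; FI 460/530 nm; Hill fit → IC50, efficacy.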

[12] = biological target: Peroxisome proliferator-activated receptor delta (Homo sapiens) (UniProt Q03181); experiment: as above; conditions: HEK293T PPARd-UAS-bla, beta-lactamase FRET ratio, 18 h; series mostly up to 76.7 µM
Method in brief: as §1

[13] = biological target: Peroxisome proliferator-activated receptor gamma (Homo sapiens) (UniProt P37231); experiment: qHTS assay for small molecule agonists of peroxisome proliferator-activated receptor gamma signaling (AID 588536; active = well fitted curve in the direction sought with a large enough effect in the signal ratio, with a control signal flat, not every such curve was filed as active; the % refers to the signal ratio); conditions: HEK293 PPARg-UAS-bla, beta-lactamase ratio, 16 h, percent of rosiglitazone response, DMSO as zero; series mostly up to 76.7 µM
Chain of Peroxisome proliferator-activated receptor gamma (Homo sapiens) (P37231 whole entry, looked up): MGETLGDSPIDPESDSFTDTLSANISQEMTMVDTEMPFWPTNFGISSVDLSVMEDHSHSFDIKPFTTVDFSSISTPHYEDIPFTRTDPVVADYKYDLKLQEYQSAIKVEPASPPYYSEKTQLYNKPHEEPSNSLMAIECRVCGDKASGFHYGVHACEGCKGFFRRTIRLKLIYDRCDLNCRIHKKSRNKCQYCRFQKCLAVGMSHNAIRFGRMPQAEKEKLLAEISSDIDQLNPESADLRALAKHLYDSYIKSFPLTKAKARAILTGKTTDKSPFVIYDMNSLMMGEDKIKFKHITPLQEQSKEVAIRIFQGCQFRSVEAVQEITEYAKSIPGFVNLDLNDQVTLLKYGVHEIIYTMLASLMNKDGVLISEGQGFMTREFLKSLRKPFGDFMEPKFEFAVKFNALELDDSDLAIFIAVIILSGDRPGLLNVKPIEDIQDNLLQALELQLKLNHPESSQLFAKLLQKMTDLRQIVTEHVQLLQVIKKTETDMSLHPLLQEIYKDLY
Method in brief: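 HEK293 UAS-bla reporter line, 1% charcoal/dextran FBS; titration, 16 h, 37 C; CCF4 loading 2 h RT; fluorescence 460/530 nm. Normalized to rosiglitazone 2 uM = 100%, DMSO = 0%.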

[14] = biological target: Peroxisome proliferator-activated receptor gamma (Homo sapiens) (UniProt P37231); experiment: qHTS assay for small molecule antagonists of peroxisome proliferator-activated receptor gamma signaling (AID 588537; active = well fitted inhibition curve with a large enough effect in the signal ratio, with a control signal flat, not every such curve was filed as active; the % refers to the signal ratio;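 note: reporter cells co-stimulated with 50 nM rosiglitazone agonist during compound treatment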); conditions: HEK293 PPARg-UAS-bla, beta-lactamase ratio, antagonist mode; series mostly up to 76.8 µM
Method in brief: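 Antagonist mode, beta-lactamase reporter in HEK293; charcoal/dextran FBS 1%; 3000 cells/well, 37 C 6-6.5 h; cpd titration + rosiglitazone 50 nM final, 16 h 37 C; CCF4, 2 h RT; 460/530 nm; Hill fit → IC50, efficacy.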

[15] = biological target: Vitamin D3 receptor (Homo sapiens) (UniProt P11473); experiment: qHTS assay for small molecule antagonists of vitamin D receptor signaling (AID 588541); conditions: HEK293T VDR-UAS-bla, beta-lactamase ratio, antagonist mode; series mostly up to 76.7 µM;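 note: receptor activated by calcitriol during compound treatment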
Chain of Vitamin D3 receptor (Homo sapiens) (P11473 whole entry, looked up): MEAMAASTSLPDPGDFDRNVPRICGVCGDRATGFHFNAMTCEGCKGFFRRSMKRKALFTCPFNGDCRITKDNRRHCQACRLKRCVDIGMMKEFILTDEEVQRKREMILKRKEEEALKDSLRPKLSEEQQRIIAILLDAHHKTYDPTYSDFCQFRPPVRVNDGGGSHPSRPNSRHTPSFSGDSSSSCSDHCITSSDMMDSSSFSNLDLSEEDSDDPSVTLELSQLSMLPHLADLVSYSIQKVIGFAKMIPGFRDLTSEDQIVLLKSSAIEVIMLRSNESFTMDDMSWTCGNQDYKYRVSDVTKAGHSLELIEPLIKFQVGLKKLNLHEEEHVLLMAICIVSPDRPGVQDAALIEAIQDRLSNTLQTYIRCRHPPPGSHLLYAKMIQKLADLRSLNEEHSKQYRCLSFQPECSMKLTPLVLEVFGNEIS
Method in brief: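 Antagonist-mode beta-lactamase reporter assay: HEK293T VDR-UAS-bla cells were exposed to titrated compound alongside 1-alpha,25-dihydroxyvitamin D3 at 3 nM final for 16 h. Values were normalized to the 50 nM agonist control and DMSO basal, with IC50 and efficacy from Hill equation fits.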

[16] = biological target: Vitamin D3 receptor (Homo sapiens) (UniProt P11473); experiment: qHTS assay for small molecule agonists of vitamin D receptor signaling (AID 588543); conditions: HEK293T VDR-UAS-bla, beta-lactamase ratio, 16 h; series mostly up to 76.8 µM
Method in brief: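 Reporter cells (HEK293T, VDR-UAS-bla) were seeded in medium with 2% charcoal-stripped serum and incubated 5 h, then compounds in concentration series were added for 16 h at 37 °C. Stimulation was scaled between DMSO basal and 50 nM 1α,25-dihydroxyvitamin D3.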

[17] = qHTS assay for small molecule antagonists of the retinoid-related orphan receptor gamma (ROR-gamma) signaling pathway - cell viability counter screen (AID 720652; active = well fitted curve in the direction sought with a large enough effect in the repeat runs; an effect the other way counts as inactive or inconclusive;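 note: compound exposure lasted 16 hr before ATP read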); conditions: RORgamma reporter cell line viability counter screen; series mostly up to 92.2 µM
Method in brief: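 Luminescence from CellTiter-Glo after 30 min at room temperature reported cellular ATP as the cytotoxicity measure. Cells were the CHO reporter line with doxycycline-induced ROR-gamma expression, exposed to compound for 16 hr at 37 C.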

[18] = Cell Viability - Hek293 (AID 427;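 active = compounds whose dose-response curve shows a full or clear partial loss of cell viability, called from curve shape rather than a numeric limit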;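 note: potency is the fitted concentration of half-maximal effect; cells exposed to compound for 40 hours at 37 °C before reading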); conditions: qHTS
Method in brief: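 AC50 values derive from Hill-modelled concentration-response of ATP-based luminescence, normalized between DMSO-only and 100 uM tamoxifen controls. Cells were exposed in complete culture medium for 40 hr at 37 °C before detection.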

[19] = qHTS assay for small molecule agonists of the antioxidant response element (ARE) signaling pathway (AID 651741; active = well fitted activation curve with a large enough effect in the signal ratio; the % refers to the signal ratio; note: potency is the fitted concentration of half-maximal effect); conditions: HepG2 ARE-bla reporter, beta-lactamase FRET ratio, 16 h; series mostly up to 96 µM
Method in brief: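 Quantitative HTS in HepG2 cells stably expressing an ARE-beta-lactamase reporter; 16 h compound exposure at 37 C, followed by 2 h room-temperature incubation with LiveBLAzer B/G FRET substrate and fluorescence measurement.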

[20] = qHTS assay for small molecule activators of the nuclear factor-kappa B (NF-kB) signaling pathway (AID 651749; active = well fitted activation curve with a large enough effect in the signal ratio; the % refers to the signal ratio); conditions: NF-kB-bla ME-180 cells, beta-lactamase FRET ratio, 16 h; stronger effect = higher value
Method in brief: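 Readout: beta-lactamase reporter driven by an NF-kB response element, detected fluorescently as loss of FRET. Cells were the ME-180 line, treated 16 hr at 37C with pin-transferred compound.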

Row | Structure (SMILES) | Potency [1] | Potency [2] | Potency [3] | Potency [4] | Potency [5] | Potency [6] | activation [7] | activation [8] | outcome [9] | outcome [10] | max response [11] | outcome [12] | outcome [13] | Potency [14] | outcome [15] | outcome [16] | Potency [17] | Potency [18] | Potency [19] | activation [20]
1 | OCCOCCO | > 92 µM (inactive) | inactive | inactive | inactive | inactive | inactive | -2.87% (inactive) | -0.687% (inactive) | inactive | inactive | 5.13% | inactive | inactive | inactive | inactive | inactive | inactive | – | – | –
2 | C=C(Cl)CCl | – | inactive | – | – | inactive | inactive | – | -2.96% (inactive) | inactive | – | 15.9% | inactive | inactive | – | inactive | inactive | inactive | > 92 µM (inactive) | inactive | –
3 | CCBr | > 92 µM (inactive) | inactive | inactive | inactive | inactive | inactive | – | 4.52% (inactive) | inactive | inactive | 13.3% | inactive | – | – | inactive | – | inactive | – | inactive | -0.926% (inactive)
4 | Nc1ccc(Cc2ccc(N)cc2)cc1 | > 92 µM (inactive) | – | inactive | inactive | inactive | – | -2.78% (inactive) and 3.63% (inactive) | 1.44% (inactive) and -0.448% (inactive) | inactive | inactive | 34.2% and -15.9% | inactive | inactive | inactive | inactive | inactive | – | – | – | -0.031% (inactive) and 0.544% (inactive)
5 | O=[N+]([O-])c1ccc(Cl)cc1 | – | – | inactive | – | inactive | – | – | -1.26% (inactive) and -4.41% (inactive) | inactive | – | – | – | – | – | inactive | inactive | inactive | > 92 µM (inactive) | inactive | -0.791% (inactive) and -0.89% (inactive)
6 | COc1cc(-c2ccc(N)c(OC)c2)ccc1N | – | – | inactive | inactive | inactive | – | – | – | – | inactive | 17.7% and -36% | inactive | inactive | inactive | inactive | inactive | – | > 92 µM (inactive) | 1.06 µM (active) and 2.17 µM (active) | 0.354% (inactive) and 3.2% (inactive) and 2.92% (inactive)
7 | N#CCCC#N | > 92 µM (inactive) | inactive | – | inactive | – | inactive | -0.443% (inactive) | – | – | inactive | 18.6% | inactive | inactive | – | inactive | inactive | inactive | – | inactive | 0.61% (inactive)
8 | CCC(Cl)[N+](=O)[O-] (stereo not drawn) | > 92 µM (inactive) | inactive | – | inactive | – | inactive | -1.12% (inactive) | -1.58% (inactive) | – | inactive | 2.58% | inactive | inactive | inactive | inactive | inactive | inactive | – | – | 0.0697% (inactive)
9 | CC(C)Br | – | inactive | – | – | inactive | inactive | -0.0522% (inactive) | – | inactive | – | – | – | inactive | inactive | inactive | inactive | inactive | > 92 µM (inactive) | inactive | –
10 | Nc1ccc([N+](=O)[O-])cc1N | > 92 µM (inactive) | inactive | inactive | inactive | – | – | – | – | – | inactive | 3.68% | inactive | inactive | inactive | inactive | inactive | inactive | > 92 µM (inactive) | 3.76 µM (active) and 2.73 µM (active) | –
11 | c1ccc(N=NNc2ccccc2)cc1 | – | – | inactive | inactive | inactive | inactive | – | – | – | – | -9.27% and 22.4% | inactive | inactive | – | inactive | inactive | – | – | 26.6 µM (active) and 9.69 µM (active) | –
12 | N#CC(Br)Br | > 92 µM (inactive) | inactive | inactive | – | inactive | inactive | -0.424% (inactive) | -5.99% (inactive) | – | inactive | -6.9% | inactive | inactive | inactive | – | – | – | > 92 µM (inactive) | 42.2 µM (active) | -1.36% (inactive)
